# A selection: hits, their analogues and other compounds. The true share with any hit is near 0.9%.
# Mtb bLac sens: beta-lactam sensitization of Mtb H37Rv, H37Rv | M. tuberculosis H37Rv growth with meropenem, percent inhibition | 0.27% of 330,000 active | inhibition, % at 25 µM | AID 434955, 2010; call rule not given here;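 further: growth measured after seven days incubation then overnight dye step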
# Mtb BioA inh: M. tuberculosis BioA enzyme inhibitors, primary screen, biochemical, plate reader, single point, HTS; purified M. tuberculosis BioA enzyme; AID 602481, 2012; inhibition, % at 9.99 µM; 0.096% of 360,000 active; in the data active means inhibition above about 40%; inconclusive means no clear call, values can overlap the other calls
# Sa ugtP lethal: growth inhibition of ugtP-null S. aureus, primary screen, RN4220 ugtP deletion, OD600. 16 h. growth inhibition, % (test concentration not listed). 0.54% of 330,000 active; in the data active means growth inhibition above about 68%
# RN4220 kill: growth inhibition of S. aureus RN4220, primary screen, OD600 | 16 h | inhibition, % (concentration not given with the values) | 0.33% of 330,000 active | AID 1259311, 2017; in the data active means inhibition above about 85%
# PfHsp40 rescue: rescue of yeast from PfHsp40 toxicity, primary screen, S. cerevisiae, ATP luminescence. 0.68% of 340,000 active. growth rescue, % at 12.5 µM. AID 504582, 2011. S. cerevisiae expressing PfHsp40, growth rescue; in the data active means growth rescue above about 28%, passing the limit was not always enough; inconclusive means no clear call, values can overlap the other calls;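 further: yeast W303a lacking pdr1 and pdr3 grown in galactose medium; growth measured after three days at 30 °C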
# Numbers stand for hits; n = inactive; u = inconclusive; x = no result given.
SMILES,Mtb bLac sens,Mtb BioA inh,Sa ugtP lethal,RN4220 kill,PfHsp40 rescue
O=C(NNC(=O)c1cc2ccccc2cc1O)Nc1ccccc1F,n,n,n,n,120
COc1cc(SSc2cc(OC)cc([N+](=O)[O-])c2N)c(N)c([N+](=O)[O-])c1,n,n,87.4,n,n
CCCc1cc(=O)n(-c2nc3ccccc3s2)[nH]1,n,n,n,n,n
COc1cc(/C=C/c2ccc3c(Br)cc(Br)c(O)c3n2)ccc1O,n,n,100,99,n
C#CCOCCOCCOCCNc1nc(N2CCN(C(=O)C(Cc3ccc(O)cc3)n3cc(CCO)nn3)CC2)nc(N2CCN(C(=O)C(C(C)O)n3cc(CCCCN)nn3)CC2)n1 (stereo not given),x,x,n,n,x
O=C(NC1CCSc2ccccc21)c1ccc([N+](=O)[O-])cc1 (stereo not given),n,n,n,n,n
Cc1ccccc1C(=O)NNC(=S)NC(=O)COc1ccccc1,n,x,n,n,n
COc1ccc(NC(=O)C(=O)NCCN2CCN(C(=O)c3cccs3)CC2)cc1,n,n,n,n,58
O=C1C=C(c2cccc(CO)c2)CC(c2ccc3c(c2)OCO3)C1 (stereo not given),x,x,n,n,x
CCOC(=O)c1ccc(-c2ccc(C3Nc4ccccc4C(=O)N3O)o2)cc1 (stereo not given),n,n,n,n,364.4
CN(C)S(=O)(=O)c1ccc2c(c1)nc(CCC(=O)NCc1ccc(Cl)cc1)n2C,n,x,n,n,45
O=[N+]([O-])c1ccc(NN=Cc2cc(Br)ccc2O)nc1,x,n,93,n,n
Cc1ccc(C(=O)Nc2ccc(Cl)cc2C(=O)c2ccccc2)cc1,u,n,91.8,n,n
Cc1ccc(-c2nc(N)sc2-c2ccccc2)cc1C,u,x,96,n,n
CCOC(=O)C=Cc1ccc2c(c1)S(=O)(=O)N(Cc1ccc(OC)cc1)C2CC(=O)OCC (stereo not given),x,x,n,n,x
CCOC1OC(C(=O)N2CCCCCCC2)=CC(c2csc3ccccc23)C1CCCO (stereo not given),x,x,n,n,x
CC#CCN1c2ccccc2[C@]23CC(C(=O)OC)N(C(=O)OCC)C2=NC(C(=O)OC)=C(C(=O)OC)C13 (stereo not given in full),x,x,n,n,x
CCOC(=O)C1=C(CC)Nc2ccccc2N=C1NC(=O)Nc1ccc(Cl)c(Cl)c1,n,n,100,101,n
N#C/C(=C(/O)COC(=O)c1ccccc1O)c1nc2ccccc2s1,n,x,x,x,n
O=C(NCCC(=O)N1CCN(c2ccccc2O)CC1)c1ccc(Br)cc1,n,n,n,n,301
N#CSCC(=O)c1cccc2ccccc12,n,n,n,n,146
CCOC1OC(C(=O)N2CCN(Cc3ccc4c(c3)OCO4)CC2)=CC(C2CCCCC2)C1CCCO (stereo not given),x,x,n,n,x
O=C(Nc1cccc(C(F)(F)F)c1)Oc1ccc(Cl)c2cccnc12,n,n,x,x,125
Cc1cccc(NC(=S)NNC(=O)c2csc(C)c2)c1,n,x,n,n,n
COc1cc(OC)c(NC(=S)Nc2cccc(C(C)=O)c2)cc1Cl,n,x,n,n,n
SMILES,Mtb bLac sens,Mtb BioA inh,Sa ugtP lethal,RN4220 kill,PfHsp40 rescue
CCOC(=O)c1ccc(N2C(=O)CC(N(C)CCc3ccc(OC)c(OC)c3)C2=O)cc1 (stereo not given),n,n,n,n,558
O=C(O)c1cccc2c1NC(C(=O)O)C1CC(Sc3ccccc3[N+](=O)[O-])C(Cl)C21 (stereo not given),n,n,n,n,55
CCCOc1ccc(C(O)=C2C(=O)C(=O)N(CCCn3ccnc3)C2c2cccs2)cc1 (stereo not given),x,x,n,n,x
CCCn1nc([N+](=O)[O-])c(C(C#N)c2nc3ccccc3o2)c(Cl)c1=O (stereo not given),n,x,n,n,n
COc1cc(SC#N)ccc1N=Cc1c(C)[nH]n(-c2ccc(C)cc2C)c1=O,n,n,n,n,38
NC(=O)c1cccc2ccccc12,n,n,n,n,n
CC(C)CC(NC(=O)c1nc[nH]c1C(=O)NCC(=O)OCc1ccccc1)C(=O)OCc1ccccc1 (stereo not given),x,x,n,n,x
CCN(Cc1ccccc1)S(=O)(=O)c1ccc2c(c1)NC(=O)CS2,n,n,n,n,n
O=C(O)CC1c2ccc(C(F)(F)F)cc2S(=O)(=O)N1C1CCCCC1 (stereo not given),x,x,n,n,x
CCOC(=O)Cc1cc(=O)n(-c2nc3ccccc3s2)[nH]1,n,n,n,n,139.7
CC(NC(=O)c1ccc([N+](=O)[O-])o1)C12CC3CC(CC(C3)C1)C2 (stereo not given),n,n,n,n,n
C=CCN(CC=C)S(=O)(=O)c1ccc(NC(=S)NC(=O)c2ccco2)cc1,n,n,n,n,55.3
O=C(Nc1ccccc1)Nc1ccc(-n2ccc(C(F)(F)F)n2)cc1,n,n,n,n,n
Cc1cc(C)n(C(=O)C(C#N)=CN(C)C)n1,x,x,n,n,x
COc1ccc(O)c(-c2cc(-c3cccc(Br)c3)n[nH]2)c1,n,x,86,n,n
COC(=O)C1=C(C(=O)OC)C2N(C)c3ccc(OC)cc3[C@@]23CC(C(=O)OC)N(C(=O)c2ccco2)C3=N1 (stereo not given in full),x,x,n,n,x
Nc1nnnn1N=Cc1cc([N+](=O)[O-])ccc1O,x,x,n,n,x
O=C(Cn1cncn1)NN=Cc1cc([N+](=O)[O-])ccc1O,x,x,n,88,x
CON=CCC(=O)c1ccc(-c2ccccc2)cc1,x,x,100.6,n,x
CC(C)C1/C(=N/O)CC(c2ccccc2)NC1c1ccccc1 (stereo not given),n,n,x,x,49
COc1cc(C=C2NC(=O)NC2=O)cc(Br)c1OCc1ccccc1,x,x,n,n,x
CO/N=C/CC(=O)c1ccc(-c2ccccc2)cc1,n,x,x,x,n
C[C@@]12C(=O)N(c3cccc(F)c3)C(=O)N1C(c1ccc(Cl)cc1)C1C(=O)N(C3CCCCC3)C(=O)C12 (stereo not given in full),x,x,n,n,x
CCn1c(COc2cccc3ccccc23)nnc1SCC(=O)OC1CCCCC1,n,n,99,99,n
CC(C(=O)NC1C(=O)N2C(C(=O)O)=C(CSc3nnnn3C)CSC12)n1cc(Br)cn1 (stereo not given),n,x,100,100,n
SMILES,Mtb bLac sens,Mtb BioA inh,Sa ugtP lethal,RN4220 kill,PfHsp40 rescue
COc1ccc(/C=C/c2ccc3c(Br)ccc(O)c3n2)cc1,n,n,n,n,n
COc1ccccc1N=Cc1c(C)[nH]n(-c2ccc(C)cc2C)c1=O,n,x,n,n,58
CON=C(C(=O)NC1C(=O)N2C(C(=O)O)=C(CSc3nc(=O)c(=O)[nH]n3C)CSC12)c1csc(N)n1 (stereo not given),x,n,x,x,n
CCn1nc([N+](=O)[O-])c(C(C#N)c2nc3cc(C(F)(F)F)ccc3s2)c(Cl)c1=O (stereo not given),n,n,92,99,n
CCCNC(=O)CC(NS(=O)(=O)c1ccc(Cl)cc1)c1ccco1 (stereo not given),n,n,n,n,124
CSC(=C[N+](=O)[O-])Nc1ccc(Cl)cc1,x,x,n,n,x
Cc1ccc(C)c(NC(=S)NNC(=O)c2csc3c2CCC(C)C3)c1 (stereo not given),n,n,n,n,62.2
O=C1Nc2ccccc2C(=O)N2C1C1C(=O)N(Cc3ccccc3)C(=O)C1C2c1ccc(F)cc1 (stereo not given),x,x,n,n,x

# From PubChem BioAssay
